Data from PubChem BioAssay AID1159580 (chemical genetic matrix, 2015).
Several values for one entry are separate records, joined by “and”; a condition that tells them apart may be missing. Equal values may be shown once. Out of some 5,500 compounds screened, about 2,000 (36%) were called active. Not shown: some 18% with an inconclusive outcome. No stated cut-off is given here; in the data, active means normalized growth mostly below about 0.91 (no sharp cut-off); inconclusive means no clear call, values can overlap the other calls; inactive means mostly above about 0.92. The list shows a part of the results.

Experiment: chemical genetic growth profiling, strain panel (AID 1159580);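 further: tested at 20 µM; growth read once vehicle control cultures reached saturation at 30 °C; 1 = growth at the plate median or of vehicle wells; lower values mean less growth of the strain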
Settings: growth OD
[1] = S. cerevisiae deletion strains, locus YAL013W, strain DEP1, hits give low values
[2] = S. cerevisiae deletion strains, locus YBR229C, strain ROT2, hits give low values
[3] = S. cerevisiae deletion strains, locus YDL101C, strain DUN1, hits give low values
[4] = S. cerevisiae deletion strains, locus YDL134C, strain PPH21, hits give low values
[5] = S. cerevisiae deletion strains, locus YDR150W, strain NUM1, hits give low values
[6] = S. cerevisiae deletion strains, locus YEL061C, strain CIN8, hits give low values
[7] = S. cerevisiae deletion strains, locus YGR078C, strain PAC10, hits give low values
[8] = S. cerevisiae deletion strains, locus YHR030C, strain SLT2, hits give low values
[9] = S. cerevisiae deletion strains, locus YJR043C, strain POL32, hits give low values
[10] = S. cerevisiae deletion strains, locus YJR075W, strain HOC1, hits give low values
[11] = S. cerevisiae deletion strains, locus YLR039C, strain RIC1, hits give low values
[12] = S. cerevisiae deletion strains, locus YLR262C, strain YPT6, hits give low values
[13] = S. cerevisiae deletion strains, locus YMR263W, strain SAP30, hits give low values
[14] = S. cerevisiae deletion strains, locus YMR307W, strain GAS1, hits give low values
[15] = S. cerevisiae deletion strains, locus YNL153C, strain GIM3, hits give low values
[16] = S. cerevisiae deletion strains, locus YNL322C, strain KRE1, hits give low values
[17] = S. cerevisiae deletion strains, locus YPL055C, strain LGE1, hits give low values
[18] = S. cerevisiae deletion strains, locus YPL241C, strain CIN2, hits give low values
[19] = S. cerevisiae strains, strain wild type, hits give low values

Measured: normalized growth

CN1CCc2c(c3ccccc3n2Cc2ccccc2)C1
inactive: [1] 0.927 | [2] 1 | S. cerevisiae deletion strains, locus YCL029C, strain bik1, hits give low values 1.06 | S. cerevisiae deletion strains, locus YDL035C, strain GPR1, hits give low values 0.913 | S. cerevisiae deletion strains, locus YDL074C, strain BRE1, hits give low values 0.819 | [3] 1.02 | [4] 0.987 | S. cerevisiae deletion strains, locus YDL185W, strain tfp1, hits give low values 1.01 | S. cerevisiae deletion strains, locus YDL192W, strain arf1, hits give low values 1.01 | S. cerevisiae deletion strains, locus YDR101C, strain arx1, hits give low values 1 | [5] 1.01 | S. cerevisiae deletion strains, locus YDR162C, strain NBP2, hits give low values 0.992 | S. cerevisiae deletion strains, locus YDR318W, strain mcm21, hits give low values 0.992 | S. cerevisiae deletion strains, locus YDR388W, hits give low values 0.981 | S. cerevisiae deletion strains, locus YDR502C, strain sam2, hits give low values 0.953 | [6] 1 | S. cerevisiae deletion strains, locus YER110C, hits give low values 1.01 | S. cerevisiae deletion strains, locus YER155C, strain BEM2, hits give low values 1.02 | S. cerevisiae deletion strains, locus YER167W, strain BCK2, hits give low values 0.98 | S. cerevisiae deletion strains, locus YGL078C, strain dbp3, hits give low values 1.01 | S. cerevisiae deletion strains, locus YGL086W, strain mad1, hits give low values 0.963 | S. cerevisiae deletion strains, locus YGL248W, strain PDE1, hits give low values 0.998 | [7] 0.932 | [8] 0.949 and 1.03 | S. cerevisiae deletion strains, locus YHR079C, strain IRE1 (second series), hits give low values 1.01 | S. cerevisiae deletion strains, locus YHR079C, strain IRE1, hits give low values 1.03 | S. cerevisiae deletion strains, locus YHR094C, strain hxt1, hits give low values 1.01 | S. cerevisiae deletion strains, locus YHR129C, strain ARP1, hits give low values 1.01 | S. cerevisiae deletion strains, locus YHR200W, strain rpn10, hits give low values 0.999 | S. cerevisiae deletion strains, locus YIL066C, strain RNR3, hits give low values 0.951 | S. cerevisiae deletion strains, locus YIL073C, strain SPO22, hits give low values 0.956 | S. cerevisiae deletion strains, locus YIL125W, strain kgd1, hits give low values 0.996 | S. cerevisiae deletion strains, locus YIR030C, strain dcg1, hits give low values 1.01 | S. cerevisiae deletion strains, locus YJL095W, strain BCK1, hits give low values 0.847 and 1.02 | S. cerevisiae deletion strains, locus YJL134W, strain LCB3, hits give low values 1 | S. cerevisiae deletion strains, locus YJL168C, strain set2, hits give low values 1.02 | S. cerevisiae deletion strains, locus YJL187C, strain SWE1 (second series), hits give low values 0.96 | [9] 1.06 | S. cerevisiae deletion strains, locus YJR066W, strain TOR1, hits give low values 0.949 | [10] 0.934 | S. cerevisiae deletion strains, locus YKL009W, strain mrt4, hits give low values 0.934 | S. cerevisiae deletion strains, locus YKL068W, hits give low values 0.995 | S. cerevisiae deletion strains, locus YKL085W, strain MDH1 (second series), hits give low values 0.99 | S. cerevisiae deletion strains, locus YKL085W, strain MDH1, hits give low values 0.99 | S. cerevisiae deletion strains, locus YKL190W, strain CNB1, hits give low values 0.996 | S. cerevisiae deletion strains, locus YKR001C, strain vps1, hits give low values 1.01 | S. cerevisiae deletion strains, locus YLR058C, strain SHM2, hits give low values 0.998 | S. cerevisiae deletion strains, locus YLR102C, strain apc9, hits give low values 1.01 | S. cerevisiae deletion strains, locus YLR113W, strain HOG1, hits give low values 0.995 | S. cerevisiae deletion strains, locus YLR268W, strain sec22, hits give low values 1.03 | S. cerevisiae deletion strains, locus YLR330W, strain CHS5, hits give low values 1.01 | S. cerevisiae deletion strains, locus YLR371W, strain rom2, hits give low values 1.01 | S. cerevisiae deletion strains, locus YML016C, strain PPZ1, hits give low values 1 | S. cerevisiae deletion strains, locus YML032C, strain rad52, hits give low values 0.995 | S. cerevisiae deletion strains, locus YML124C, strain tub3, hits give low values 1.02 | S. cerevisiae deletion strains, locus YMR078C, strain ctf18, hits give low values 1.01 | S. cerevisiae deletion strains, locus YMR223W, strain ubp8, hits give low values 0.953 | [13] 0.912 | [14] 0.979 | S. cerevisiae deletion strains, locus YNL067W, strain RPL9B, hits give low values 0.959 | [15] 0.945 | S. cerevisiae deletion strains, locus YNL183C, strain NPR1, hits give low values 0.96 | S. cerevisiae deletion strains, locus YNL233W, strain BNI4, hits give low values 0.956 | S. cerevisiae deletion strains, locus YNL250W, strain rad50, hits give low values 1.01 | S. cerevisiae deletion strains, locus YNL271C, strain bni1, hits give low values 1.02 | S. cerevisiae deletion strains, locus YNL298W, strain CLA4, hits give low values 1 | S. cerevisiae deletion strains, locus YNL307C, strain MCK1, hits give low values 0.924 | [16] 1.01 | S. cerevisiae deletion strains, locus YNR052C, strain pop2, hits give low values 0.98 | S. cerevisiae deletion strains, locus YOL006C, strain TOP1, hits give low values 0.555 | S. cerevisiae deletion strains, locus YOL012C, strain htz1 1.16 | S. cerevisiae deletion strains, locus YOL147C, strain pex11, hits give low values 1.01 | S. cerevisiae deletion strains, locus YOR061W, strain CKA2, hits give low values 0.977 | S. cerevisiae deletion strains, locus YOR069W, strain VPS5, hits give low values 1 | S. cerevisiae deletion strains, locus YOR136W, strain idh2, hits give low values 0.996 | S. cerevisiae deletion strains, locus YOR144C, strain elg1, hits give low values 1.01 | S. cerevisiae deletion strains, locus YOR184W, strain ser1, hits give low values 0.983 | S. cerevisiae deletion strains, locus YOR231W, strain MKK1, hits give low values 1.03 | S. cerevisiae deletion strains, locus YOR316C, strain cot1, hits give low values 1.01 | [18] 1 | S. cerevisiae deletion strains, locus YPL256C, strain CLN2, hits give low values 1.06 | S. cerevisiae deletion strains, locus YPR119W, strain clb2, hits give low values 1.02 | S. cerevisiae deletion strains, locus YPR141C, strain kar3, hits give low values 0.999 | S. cerevisiae deletion strains, locus YPR163C, strain tif3, hits give low values 0.991 | S. cerevisiae deletion strains, locus YPR167C, strain met16, hits give low values 1 | S. cerevisiae deletion strains, strain wtn01, hits give low values 0.975 | [19] 0.947
active: S. cerevisiae deletion strains, locus YBR021W, strain FUR4, hits give low values 0.631 | S. cerevisiae deletion strains, locus YGR135W, strain pre9, hits give low values 0.863 | S. cerevisiae deletion strains, locus YGR229C, strain SMI1, hits give low values 0.577 | S. cerevisiae deletion strains, locus YGR252W, strain gcn5, hits give low values 0.646 | [11] 1.4 [resistant] | [12] 1.56 [resistant] | S. cerevisiae deletion strains, locus YLR342W, strain FKS1 (second series), hits give low values 0.64 | S. cerevisiae deletion strains, locus YLR418C, strain cdc73, hits give low values 0.714 | S. cerevisiae deletion strains, locus YNL128W, strain TEP1, hits give low values 0.58 | [17] 0.731

O=C1CCCc2c1c1ccccc1n2Cc1ccccc1
active: [11] 0.753 | [12] 0.75
inactive: [1] 0.99 | [2] 0.978 | [3] 0.974 | [4] 0.989 | [5] 0.893 | [6] 0.961 | [7] 0.972 | [8] 0.712 | S. cerevisiae deletion strains, locus YHR087W, strain rtc3, hits give low values 0.965 | S. cerevisiae deletion strains, locus YJL187C, strain SWE1, hits give low values 0.992 | [9] 0.996 | [10] 0.98 | S. cerevisiae deletion strains, locus YLR058C, strain SHM2 (second series), hits give low values 0.997 | S. cerevisiae deletion strains, locus YLR085C, strain ARP6, hits give low values 0.889 | S. cerevisiae deletion strains, locus YML094W, strain GIM5, hits give low values 0.91 | S. cerevisiae deletion strains, locus YMR219W, strain ESC1, hits give low values 0.975 | [13] 0.94 | [14] 0.973 | [15] 0.98 | S. cerevisiae deletion strains, locus YNL298W, strain CLA4 (second series), hits give low values 0.95 | [16] 0.974 | S. cerevisiae deletion strains, locus YNR030W, strain Alg12, hits give low values 0.951 | [17] 0.933 | [18] 0.987 | S. cerevisiae deletion strains, locus YPR135W, strain CTF4, hits give low values 0.839 | [19] 0.974
